Screening data: PubChem, National Center for Advancing Translational Sciences (NCATS)
Shown is part of a subset that was picked to be rich in hits.
nsP2pro inh – inhibitors of chikungunya virus nsP2 protease | Potency, µM (highest dose often 24.9 µM), hits mostly inhibitors | hit rate 1.1% among 31,000 | Q8JUX6 | FRET peptide cleavage, nsP2pro, fluorescence 1 h | AID 1964107; note: nearly all actives have a fitted effect of over 60% in size
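FRET cleavage of 2.5 uM peptide 2 by 150 nM CHIKV protease domain at pH 8.0 (Tris, Tween 20). Compounds at 7 concentrations (up to 25 uM) preincubated 15 min. Fluorescence read after 1 h at room temperature.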
nsP2 cell sec – secondary cell-based test for CHIKV nsP2 protease inhibitors. shares compounds with nsP2pro inh. cell-based CHIKV nsP2 protease reporter assay. Potency, µM (top dose mostly 51.1 µM), most hits filed as inhibitors. hit rate 10% among 450. AID 1964100; note: nearly all actives have a fitted effect of over 70% in size
Target sequence (Q8JUX6 220-798 limits assumed): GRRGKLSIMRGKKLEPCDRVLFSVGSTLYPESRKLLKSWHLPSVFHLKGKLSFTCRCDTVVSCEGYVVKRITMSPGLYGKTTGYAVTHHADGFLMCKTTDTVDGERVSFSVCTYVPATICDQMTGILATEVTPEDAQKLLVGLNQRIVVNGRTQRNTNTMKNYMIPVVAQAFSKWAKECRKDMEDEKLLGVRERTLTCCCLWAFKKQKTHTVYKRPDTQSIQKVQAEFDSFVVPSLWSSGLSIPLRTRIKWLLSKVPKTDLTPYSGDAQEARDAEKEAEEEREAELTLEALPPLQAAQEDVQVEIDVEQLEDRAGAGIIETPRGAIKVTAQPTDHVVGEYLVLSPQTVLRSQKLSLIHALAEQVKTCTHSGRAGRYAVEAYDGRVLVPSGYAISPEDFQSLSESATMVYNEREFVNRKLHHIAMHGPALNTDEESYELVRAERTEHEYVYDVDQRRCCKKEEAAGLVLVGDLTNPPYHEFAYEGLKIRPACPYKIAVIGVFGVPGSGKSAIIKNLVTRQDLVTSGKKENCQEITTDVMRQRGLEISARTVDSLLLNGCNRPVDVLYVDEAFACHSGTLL
CHIKV NSP2 FL – inhibits full-length CHIKV NSP2 enzyme | shares compounds with nsP2pro inh | Full-length CHIKV NSP2 protease enzymatic counterscreen | Potency, µM (doses to about 50.7 µM), usual class: inhibitors | hit rate 39% among 410 | AID 1964101; note: nearly all actives have a fitted effect of over 65% in size
Furin counterscr – inhibits human furin in a CHIKV nsP2 protease selectivity counterscreen | shares compounds with nsP2pro inh | Recombinant human furin enzymatic counterscreen, fluorogenic substrate | Potency, µM (titrated, usually from 50.6 µM), hits mostly inhibitors | hit rate 6% among 410 | AID 1964102
nsP2 NS23 pep – selectivity test for CHIKV nsP2 protease inhibitors: endogenous NS2/3 peptide. shares compounds with nsP2pro inh. Purified CHIKV nsP2 protease, endogenous NS2/3 peptide cleavage. Potency, µM (series often up to 51 µM), actives largely listed as inhibitors. hit rate 34% among 410. AID 1964103; note: nearly all actives have a fitted effect of over 55% in size
Papain cs – inhibits papain in a CHIKV nsP2 protease selectivity counterscreen; AID 1964104; purified papain protease activity, enzymatic inhibition; hit rate 5% among 410; shares compounds with nsP2pro inh; Potency, µM (top dose mostly 51 µM), usual class: inhibitors
nsP2pro confirm – confirmation of CHIKV nsP2 protease inhibitors; shares compounds with nsP2pro inh; CHIKV nsP2 protease enzymatic activity, qHTS; Potency, µM (series often up to 25.5 µM), usual class: inhibitors; hit rate 43% among 410; AID 1964105; note: nearly all actives have a fitted effect of over 75% in size
HCV NS3 counter – inhibits HCV NS3/4A protease in an nsP2pro selectivity counterscreen; shares compounds with nsP2pro inh; HCV NS3/4A protease biochemical counterscreen; Potency, µM (top dose mostly 50.9 µM), usual class: inhibitors; hit rate 20% among 410; note: nearly all actives have a fitted effect of over 55% in size
Of the large screens only hits and unclear results are named; the others gave an inactive call (follow-up assays come after a bar, where shown); ! = not active in a repeat. Calls come from the whole dose curve.

COc1ccc(-c2ccc(NS(=O)(=O)c3ccccc3)cc2)nn1	none
O=C(O)[C@@H](O)[C@H](O)[C@H](O)[C@@H](O)C(=O)O	none
COc1ccc(S(=O)(=O)ON=C2C=C(C)C(=O)C(C)=C2)cc1	nsP2pro inh inconclusive | nsP2 cell sec 2.24µM | CHIKV NSP2 FL inconclusive | Furin counterscr inactive | nsP2 NS23 pep 6.51µM | Papain cs 9.19µM | nsP2pro confirm inconclusive | HCV NS3 counter inactive
[O-][n+]1ccccc1SSc1cccc[n+]1[O-]	nsP2pro inh 2.7µM | nsP2 cell sec inconclusive | CHIKV NSP2 FL 8.2µM | Furin counterscr inactive | nsP2 NS23 pep 9.2µM | Papain cs inactive | nsP2pro confirm 1.6µM | HCV NS3 counter inactive
CCN(CC)C(=S)SSC(=S)N(CC)CC	nsP2pro inh 2.5µM! | nsP2 cell sec 13µM | CHIKV NSP2 FL 15µM | Furin counterscr inactive | nsP2 NS23 pep 9.2µM | Papain cs inconclusive | nsP2pro confirm 1.8µM | HCV NS3 counter inconclusive
CCOc1c(N2CCOCC2)cnn(C)c1=O	none
CCc1nc2cc(N3CCCC(C(=O)NC(C)C)C3)cnc2nc1CC (stereo not given)	none
CO[C@H]1C[C@@H]2CC[C@@H](C)[C@@](O)(O2)C(=O)C(=O)N2CCCC[C@H]2C(=O)O[C@H]([C@H](C)C[C@@H]2CC[C@H](n3cnnn3)[C@H](OC)C2)CC(=O)[C@H](C)/C=C(\C)[C@@H](O)[C@@H](OC)C(=O)[C@H](C)C[C@H](C)/C=C/C=C/C=C/1C	none
C[C@H]1O[C@H](O[C@H]2[C@H](O)[C@@H](O)[C@@H](O[C@H]3[C@H](O)[C@@H](O)[C@H](O)O[C@@H]3CO)O[C@@H]2CO)[C@H](O)[C@@H](O)[C@@H]1N[C@H]1C=C(CO)[C@@H](O)[C@H](O)[C@H]1O	none
O=C1CC2CCCC(C1)N2C(=O)c1ccncc1	none
O=S(=O)(Nc1ccc(O)c2ncccc12)c1ccccc1F	none
Cc1cc(C)nc(NC(=S)N2CCN(c3ccc4nsnc4c3)CC2)c1	nsP2pro inh 3.2µM | nsP2 cell sec 16µM | CHIKV NSP2 FL 7.3µM | Furin counterscr inactive | nsP2 NS23 pep 12µM | Papain cs inactive | nsP2pro confirm 9µM | HCV NS3 counter inconclusive
CC[C@@H](C(=O)O)[C@@H]1O[C@@H]([C@@H](C)[C@H](O)[C@H](C)C(=O)[C@H](CC)[C@H]2O[C@]3(C=C[C@@H](O)[C@]4(CC[C@@](C)([C@H]5CC[C@](O)(CC)[C@H](C)O5)O4)O3)[C@H](C)C[C@@H]2C)[C@@H](C)C[C@@H]1C	none
Cc1cc(C)nc(NC(=S)N2CCN(c3ccc(Cl)c(Cl)c3)CC2)c1	none
CCCCN(C)C(=O)Cn1nc(-c2cccc(C)c2)ccc1=O	none
Cc1cc(C=CC#N)cc(C)c1Nc1nc(Nc2ccc3c(c2)CCC3)c2[nH]cnc2n1	none
Cc1cc(C(=O)N2CCC(CCOc3ccc(F)cc3)C2)c(C)n1Cc1ccc(F)cc1 (stereo not given)	none
O=C(c1cc(-c2ccco2)[nH]n1)N1CCSC(c2cc(F)ccc2F)CC1 (stereo not given)	nsP2pro inh 3.16µM | nsP2 cell sec inactive | CHIKV NSP2 FL 5.8µM | Furin counterscr inactive | nsP2 NS23 pep inconclusive | Papain cs inactive | nsP2pro confirm 8.96µM | HCV NS3 counter 16.3µM
CCCS(=O)(=O)Nc1ccc(=O)n2c1[C@@H]1C[C@@H](CN(C(=O)c3ccc(OC)cc3)C1)C2	none
Nc1ncc(S(=O)(=O)N2CCOCC2)s1	none
CC(=O)Nc1ccc(CN2CC(Oc3ccc4c(c3)OCO4)C2)cc1	none
O=S(=O)(Nc1nccs1)c1ccc(NCc2ccc(Cl)cc2O)cc1	none
COc1ccc(-c2cc3n(n2)CCCN(C(=O)c2cc(CN4CCOCC4)on2)C3)cc1	none
O=C(Nc1cccc(C(F)(F)F)c1)c1cnn(-c2cccc(F)c2)c1C1CCNCC1	nsP2pro inh 8.91µM | nsP2 cell sec inactive | CHIKV NSP2 FL 11.6µM | Furin counterscr inactive | nsP2 NS23 pep inconclusive | Papain cs inactive | nsP2pro confirm inconclusive | HCV NS3 counter 7.3µM
COc1ccccc1C(=O)NCC(c1cccnc1)N1CCc2ccccc2C1 (stereo not given)	none
Cc1cc(C(=O)CN2CCCC2)c(C)n1-c1ccc(F)cc1	nsP2pro inh 5.56µM! | nsP2 cell sec inactive | CHIKV NSP2 FL inactive | Furin counterscr inactive | nsP2 NS23 pep inactive | Papain cs inactive | nsP2pro confirm inactive | HCV NS3 counter inactive
OCCc1ccc(O[C@@H]2O[C@H](CO)[C@@H](O)[C@H](O)[C@H]2O)cc1	none
CC(=O)OC12C(O)C(C)C3(O)C4C=C(C)C(=O)C4CC(CO)=CC3C1C2(C)C (stereo not given)	none
O=C(Nc1cccc(Cc2ccccc2)c1)c1ccc(-c2cccc([N+](=O)[O-])c2)o1	none
Cc1ccc(S(=O)(=O)c2cnc(SCC(=O)Nc3ccc4c(c3)OCCO4)[nH]c2=O)cc1Cl	none
CC(C)CN1C2CCC1CN(C(=O)Nc1ccccc1F)C2	none
NCC(=O)Nc1ccc(-n2nc(C(F)(F)F)cc2-c2ccc3c(ccc4ccccc43)c2)cc1	none
COc1ccccc1-c1ccc(=O)n(CC(=O)NCCc2ccccc2)n1	none
O=C(NCC(c1cccnc1)N1CCc2ccccc2C1)c1ccc(F)c(F)c1 (stereo not given)	nsP2pro inh inconclusive | nsP2 cell sec inactive
N#Cc1cc2c(=O)n(CCCCN3CCCC3)ccc2[nH]c1=O	none
Cc1ccc(C2(O)CCN(CCCC(=O)c3ccc(F)cc3)CC2)cc1	none
